Assay outcomes as filed in PubChem BioAssay.
In the library only some 10% were active in any assay of this set; here they are far more common.
ALOX12 inhib = 12-hLO (ALOX12) enzyme inhibition. purified 12-hLO, xylenol orange hydroperoxide absorbance. P18054. AID 1452. Potency, µM (doses to about 57.1 µM), without a hit: at the highest dose activity change, negative = inhibition, hits mostly inhibitors. 0.12% of 150,000 active; active = well fitted inhibition curve with a large enough effect; inconclusive = small, poorly fitted or top-dose-only effect; note: potency is the fitted concentration of half-maximal effect; nearly all actives have a fitted effect of over 55% in size
Target sequence (P18054 whole entry, looked up): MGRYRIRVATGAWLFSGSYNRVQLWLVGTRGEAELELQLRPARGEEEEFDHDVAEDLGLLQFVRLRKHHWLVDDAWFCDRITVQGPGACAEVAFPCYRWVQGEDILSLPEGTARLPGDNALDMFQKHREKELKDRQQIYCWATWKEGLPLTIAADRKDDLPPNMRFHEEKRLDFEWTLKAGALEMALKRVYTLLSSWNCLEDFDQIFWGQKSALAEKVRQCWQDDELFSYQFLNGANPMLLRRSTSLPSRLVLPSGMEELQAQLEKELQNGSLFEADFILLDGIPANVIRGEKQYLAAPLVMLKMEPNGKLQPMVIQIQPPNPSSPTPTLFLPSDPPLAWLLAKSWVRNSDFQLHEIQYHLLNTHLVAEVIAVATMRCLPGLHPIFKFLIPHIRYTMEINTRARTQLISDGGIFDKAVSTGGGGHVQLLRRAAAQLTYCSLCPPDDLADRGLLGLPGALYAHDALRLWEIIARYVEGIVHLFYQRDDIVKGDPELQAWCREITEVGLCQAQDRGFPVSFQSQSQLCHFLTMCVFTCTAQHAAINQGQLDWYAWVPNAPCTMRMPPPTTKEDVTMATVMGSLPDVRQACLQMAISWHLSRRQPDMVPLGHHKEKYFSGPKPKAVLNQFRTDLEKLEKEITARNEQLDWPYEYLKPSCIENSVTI
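Purified human 12hLO (150 nM final) was preincubated with compounds for 15 min at room temperature in 25 mM Hepes pH 7.0, 0.01% Triton X-100, then reacted with 40 uM arachidonic acid for 30 min. Hydroperoxide was detected with ferrous iron/xylenol orange.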
Lamin A splicing = LMNA splicing modulation; AID 1487; 0.01% of 200,000 active; Potency, µM (top dose mostly 46.1 µM), for the others: top-dose ratio change, negative = inhibition, usual class: inhibitors; HeLa LMNA splicing GFP/RFP minigene ratio, 48 h; active = well fitted inhibition curve with a large enough effect in the signal ratio, with a control signal flat, not every such curve was filed as active; inconclusive = small, poorly fitted or top-dose-only effect, or effect the other way, or a change in a side signal; the % refers to the signal ratio; note: potency is the fitted concentration of half-maximal effect
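Read-out is the ratio of GFP to DsRed2 object intensity, acquired by 488 nm laser-scanning cytometry on HeLa lamin A-EGFP minigene reporter cells. Compound incubation 48 hrs at 37 °C in Opti-MEM with 2% FBS; DMSO 0.5% final.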
ALDH1A1 block = inhibitors of human aldehyde dehydrogenase 1A1; 7.3% of 220,000 active; P00352; Potency, µM (series often up to 75.3 µM), for inactives: at the top dose activity, negative = inhibition, hits mostly inhibitors; Purified ALDH1A1, NADH fluorescence, propionaldehyde substrate; AID 1030;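 note: potency is the fitted concentration of half-maximal effect; plate controls were no enzyme wells and a reference inhibitor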
HPGD block = blocks human HPGD enzyme activity. P15428. 4.3% of 150,000 active. purified HPGD, NADH fluorescence kinetic, PGE2 substrate. Potency, µM, without a hit: at the highest dose activity change, negative = inhibition, usual class: inhibitors. AID 894; note: potency is the fitted concentration of half-maximal effect
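NADH formation kinetics: reaction with 30 uM PGE2 and 1 mM NAD+ (final), 20 nM enzyme, Tris-HCl pH 8 with Tween 20, after 15 min compound preincubation at room temperature. Fluorescence change, last versus first of five reads.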
PNC assembly inh = perinucleolar compartment assembly inhibition. PC3M PTB-GFP, PNC prevalence imaging, 16 h; active compounds read low. activity change (PNC), negative = inhibition, % at 10 µM. 3.1% of 140,000 active. AID 2417;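 active = readout at or below -70, meaning at least 70% loss of cells showing the perinucleolar compartment, a nuclear body marking cancer cells; inconclusive = readout between -30 and a set limit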;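 note: plate controls were DMSO wells for no effect and camptothecin positive control wells for full effect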
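Compounds are pinned in duplicate onto adhered PC3M cells stably expressing GFP-tagged PTB and incubated 16 h at 37 C. Cells are then fixed, nuclei stained with Hoechst, and PNC-positive cells counted.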
Starred values were filed as active, the others as inactive; ? = inconclusive; / = no result shown; [ ] = remark or other dose. Unless noted, calls come from the whole dose curve; as a rule, active = well fitted inhibition curve with a large enough effect (not every such curve was filed as active); inconclusive = small, poorly fitted or top-dose-only effect, or another doubt; inactive = no such curve, though single readings can be large or run the other way. Unless noted, % is set by controls: 0 for no effect and ±100 for the full control effect.

SMILES	ALOX12 inhib	Lamin A splicing	ALDH1A1 block	HPGD block	PNC assembly inh
O=c1cc(-c2cc(O)c(O)c(O)c2)oc2cc(O)cc(O)c12	-26%	23%	?	?	/
Cc1cc(C)n2nc(C(=O)OCC(=O)Nc3ccc4c(c3)OCO4)nc2n1	-2%	16%	0%	-15%	-94*
C=C1c2ccccc2O[C@H](C(=O)OCC)C1OC (mixture of isomers)	4%[0.00818 µM]	/	32µM*	-11%	/
COC(=O)c1c(NC(=O)CSc2nc(-c3ccco3)cc(C(F)(F)F)n2)sc2c1CCCC2	-7%	3%	?	-10%	-24
O=C(Nc1nccs1)c1ccc(-c2ccc(Cl)cc2Cl)o1	4%	-1%	?	?	?
CCn1c(=O)c(=O)[nH]c2cc(C(=O)NC3CCCC3)ccc21	/	22%[46 µM]	?	/	/
Cc1ccc(S(=O)(=O)N(C)c2ccc(C(=O)N3CCc4ccccc4C3)cc2)cc1	/	4%[46 µM]	1%	/	/
COc1ccc(Cl)cc1C(=O)CSc1nnnn1C1CCCCC1	-4%	-10%	5µM*	-26%	?
COc1ccccc1C1NC=C([N+](=O)[O-])C=C1[N+](=O)[O-] (configuration not stated)	-7%	?	8.9µM*	3.5µM*	16
Cc1cnc(CNc2cc(-c3ccccc3C)ncn2)cn1	/	-5%	-4%	/	/
Nc1nc(-c2ccccc2)c(N=Nc2ccc(Cl)cc2)s1	0%	?	28µM*	?	-9
CCc1cc(C(=O)NNC(=S)Nc2cc(C)ccc2C)cs1	-11%	?	?	-15%	6
COC(=O)c1ccccc1NC(=O)c1cn2c3c(ccc(Cl)c3c1=O)OC(C)C2 (configuration not stated)	/	0%[46 µM]	/	/	/
Cc1ccc(NC(=O)CN(C)C(=O)Cn2ncc(Cl)c(Cl)c2=O)cc1	1%	?	28µM*	-7%	31
CCCn1c(CN2CCN(C(=O)c3ccco3)CC2)nc2c1c(=O)n(C)c(=O)n2C	5%	-5%	-7%	-6%	-12
CCN(CC)S(=O)(=O)c1ccc(N2CCCC2)c(NS(=O)(=O)c2ccccc2)c1	-4%	16%	0.35µM*	-13%	6
CC(C)(C)NC[C@@H](O)c1ccc(O)c(CO)n1	1%[11.4 µM]	?	5%[13.5 µM]	-3%	/
COc1ccc(OC)c(CCNC(=O)CSc2ccsc2[N+](=O)[O-])c1	/	?	13µM*	/	/
Cc1ccsc1/C=N/NC(=O)C1C(=O)NCC1c1ccccc1 (configuration not stated)	/	/	5%	/	/
O=C(NCCCN1CCCCCC1)[C@@H](c1ccccc1)C1CCCCC1	-4%	/	4%	3%	/
Cc1cc(C(=O)COc2ncnc3sccc23)c(C)n1C1CC1	-4%	?	20µM*	-10%	-16
Cc1cccc(-n2c(=S)[nH]c3nc4c(cc3c2=O)COC(C)(C)C4)c1	/	/	0.71µM*	/	/
COc1ccc(OCC#CCNC(C)(C)C)cc1	-6%	9%	?	-7%	13
Clc1ccccc1-c1nccc(NCc2cccs2)n1	/	?	14µM*	/	/
CC(O)CNC(=O)C1CCN(Cc2ccc(OCc3ccccc3)cc2)CC1 (configuration not stated)	-6%	0%	20µM*	-4%	-26
SMILES	ALOX12 inhib	Lamin A splicing	ALDH1A1 block	HPGD block	PNC assembly inh
CCOC(=O)N1CCN(C(=O)C(=O)NN)CC1	/	14%[46 µM]	13µM*	/	/
COc1ccc(-n2c(SCC(=O)N3CCC(C)CC3)nc3c([nH]c4ccccc43)c2=O)cc1	/	-2%[46 µM]	/	/	/
COc1ccc(CNC(=O)c2cnc(N3CCCC3)nc2C)cc1	/	13%[46 µM]	/	/	/
CCC(Oc1ccccc1)C(=O)Nc1ccccn1 (configuration not stated)	-9%	-3%	2.8µM*	-13%	20
O=C(Cn1cnc2ccccc2c1=O)Nc1ccc(-c2nnc3n2CCCCC3)cc1	-4%	1%	14µM*	13µM*	12
O=C(c1cccc(F)c1)N1CCC[C@@]2(CCN(c3ccncc3)C2)C1	3%	/	3%	-6%	/
O=C(NC1CCCCC1)c1sc(N2CCOCC2)nc1-c1ccccc1	1%	?	?	28%	42
Cc1ccc(C)c2c(SC(C)C(=O)NCc3ccco3)nc(-c3ccccc3)nc12 (configuration not stated)	29%	-3%	-1%	-22%	-100*
COC(=O)CCCCCCCCCCN1CCCCC1	2%	-13%	-2%	-4%	21
CCOC(=O)N1CCc2c(sc(NCc3cc(OC)c(OC)cc3OC)c2C(=O)Nc2ccc(OCC)cc2)C1	/	5%[46 µM]	/	/	/
O=c1[nH]c2c(s1)C(c1ccco1)C1C3CCC(C3)C1S2 (configuration not stated)	-14%	22%	13µM*	-28%	?
O=C(Oc1ccccc1)N1CCC2(CC1)CN(c1ccncc1)C2	7%	/	-14%	-3%	/
Cn1c(=O)[nH]c(=O)c2[nH]cnc21	0%	/	8%	-13%	/
CCOc1ccc(CNC(=O)c2cc3oc4ccccc4c3n2C)cc1	11%	?	?	?	?
CCCCN(C)C(=O)c1nc2ccccn2c1CN1CCN(C(=O)c2cccs2)CC1	/	/	6.3µM*	/	/
O=C(Cc1ccccc1)n1nc(-c2ccco2)nc1SCc1ccccc1	1%	14%	?	4.5µM*	?
Cc1ccc(-c2[nH]c3ccccc3c2C(C[N+](=O)[O-])c2ccco2)cc1 (configuration not stated)	-14%	-17%	28µM*	-29%	-22
COc1c2c(nc3occc13)C(CC=C(C)C)(OC)C(O)CC2 (configuration not stated)	4%	?	1%	7%	-100*
COCC(=O)N1CCC2(CCN(Cc3ccccc3OC)CC2)CC1	3%	/	9%	1%	/
Cc1cc(C)c(/C=C/c2onc(C)c2S(=O)(=O)N2CCC(C(=O)NCc3ccccc3Cl)CC2)c(C)c1	/	-1%[46 µM]	/	/	/
COc1ccc(-c2csc(NC(=S)NC(=O)c3cccs3)n2)cc1Br	/	?	2%	/	/
Cc1c(-c2ccc(Cl)cc2)c(=O)oc2c(CN3CCN(C)CC3)c(O)ccc12	/	-6%[46 µM]	/	/	/
CC1(C)S[C@H]2C(NC(=O)[C@@H](N)c3ccc(O)cc3)C(=O)N2[C@@H]1C(=O)O (some centres not stated)	-1%	0%	4%	-8%	/
Cc1ccc(C(=O)NCc2ccccn2)c(Cl)c1	-4%	5%	9%	14µM*	11
